# This is a sample that favours compounds with a hit; in the whole collection about 9.5% have one here.
# NPSR antagonist – antagonists of human neuropeptide S receptor cAMP signaling; AID 1461; CHO-NPSR cells, cAMP TR-FRET, antagonist mode; Potency, µM (doses to about 38.3 µM), hits mostly inhibitors; 220,000 tested, 1% active; Q6W5P4; note: nearly all actives have a fitted effect of over 50% in size
# Target sequence (Q6W5P4 whole entry, looked up): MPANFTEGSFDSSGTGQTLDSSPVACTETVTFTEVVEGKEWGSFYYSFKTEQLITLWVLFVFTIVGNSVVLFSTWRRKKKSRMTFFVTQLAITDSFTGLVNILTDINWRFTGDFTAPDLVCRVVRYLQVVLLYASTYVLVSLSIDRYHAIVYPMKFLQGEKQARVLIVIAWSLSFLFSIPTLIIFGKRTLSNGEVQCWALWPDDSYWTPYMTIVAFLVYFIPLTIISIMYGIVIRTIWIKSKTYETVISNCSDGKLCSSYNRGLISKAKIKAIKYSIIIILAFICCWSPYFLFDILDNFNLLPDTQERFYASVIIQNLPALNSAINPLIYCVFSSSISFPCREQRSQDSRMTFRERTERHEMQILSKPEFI
# Tau FP inhib – inhibitors of human tau fibril formation | P10636 | K18 P301L tau heparin fibrillization, Alexa594 FP, 6 h | Potency, µM (highest dose often 57.7 µM), actives largely listed as inhibitors | 280,000 tested, 0.39% active | AID 1468; note: nearly all actives have a fitted effect of over 55% in size
# Target sequence (P10636 561-689 P618L limits assumed): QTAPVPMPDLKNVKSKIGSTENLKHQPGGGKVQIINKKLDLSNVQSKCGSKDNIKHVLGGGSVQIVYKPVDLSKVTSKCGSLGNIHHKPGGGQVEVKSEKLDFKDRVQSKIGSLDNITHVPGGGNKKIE
#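 Human K18 P301L fragment (15 uM unlabeled plus 0.24 uM Alexa 594-labeled) in 100 mM sodium acetate pH 7 with compound, aggregation induced by 20 uM heparin for 6 hr at 37 C. ThT (30 uM) added for 1 hr, then Alexa 594 FP read.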
# HPGD block – inhibitors of human 15-hydroxyprostaglandin dehydrogenase (HPGD). P15428. purified HPGD, NADH fluorescence kinetic, PGE2 substrate. Potency, µM, most hits filed as inhibitors. 150,000 tested, 4.3% active. AID 894; active = well fitted inhibition curve with a large enough effect, not every such curve was filed as active; inconclusive = small, poorly fitted or top-dose-only effect, or another doubt; inactive = no such curve, though single readings can be large or run the other way
#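 NADH formation kinetics: reaction with 30 uM PGE2 and 1 mM NAD+ (final), 20 nM enzyme, Tris-HCl pH 8 with Tween 20, after 15 min compound preincubation at room temperature. Fluorescence change, last versus first of five reads.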
# Tau fibril ThT – inhibitors of human tau fibril formation, thioflavin T binding; P10636; recombinant tau K18 P301L, heparin-induced fibrillization, ThT fluorescence; Potency, µM (highest dose often 57.4 µM), usual class: inhibitors; 270,000 tested, 2.1% active; note: nearly all actives have a fitted effect of over 55% in size
#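 Heparin-induced (20 uM) aggregation of recombinant human K18 P301L tau, 15 uM unlabeled with 0.24 uM labeled, pH 7 acetate buffer, 6 hr at 37 C with compound. Fibrils quantified by 30 uM ThT fluorescence after 1 hr ambient incubation.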
# Tau fluor cs – counter-screen for tau fibril formation inhibitors | tau K18 P301L (four-repeat tau fragment) Alexa594 fluorescence, heparin fibrillization | Potency, µM (highest dose often 57.7 µM) | 280,000 tested, 0.93% active; note: nearly all actives have a fitted effect of over 55% in size
#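 Human K18 P301L tau (15 uM unlabeled plus 0.24 uM Alexa 594-labeled, final) in 100 mM sodium acetate pH 7 was mixed with compound and 20 uM heparin and incubated 6 hr at 37 C.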
# ALDH1A1 block – blocks purified human ALDH1A1 activity. P00352. Purified ALDH1A1, NADH fluorescence, propionaldehyde substrate. Potency, µM (series often up to 75.3 µM), usual class: inhibitors. 220,000 tested, 7.3% active. AID 1030; active = well fitted inhibition curve with a large enough effect, not every such curve was filed as active; inconclusive = small, poorly fitted or top-dose-only effect, or another doubt; inactive = no such curve, though single readings can be large or run the other way
# Numbers stand for hits; - = inactive; ? = inconclusive; . = no result given; [ ] = remark or other dose. Unless noted, calls come from the whole dose curve; as a rule, active = well fitted curve in the direction sought with a large enough effect; inconclusive = small, poorly fitted or top-dose-only effect, or another doubt; inactive = no such curve, though single readings can be large; an effect the other way counts as inactive or inconclusive.
SMILES,NPSR antagonist,Tau FP inhib,HPGD block,Tau fibril ThT,Tau fluor cs,ALDH1A1 block
CCCCNC(=O)C1CCC(CNS(=O)(=O)c2ccc(C)cc2)CC1 (stereo unspecified),-,-,.,-,-,10µM
CC1CN(C(=O)Nc2ccc3c(c2)OCO3)CC(C)O1 (stereo unspecified),-,-,-,-,-,-
Clc1ccccc1OCc1nnc(-c2ccccc2Br)o1,-,-,20µM,-,-,?
Cc1ccc(NC(=O)Cn2c(O)c(N=NC(N)=O)c3ccccc32)cc1,-,-,.,.,?,.
Cc1ccc(Cc2c(C)nc3nc(SCC(=O)NCCC(C)C)nn3c2C)cc1,.,-,.,-,-,.
Cc1cc(C)cc(NC(=O)CSc2nnc(-c3ccccc3)n2N)c1,?,-,-,-,-,-
CC1=NN(C(=O)c2ccncc2)C(=O)[C@@H]1N=Nc1ccc2ccccc2c1,.,.,-,.,.,-[13.5 µM]
O=S(=O)(c1cccc(C(F)(F)F)c1)N(CCCN1CCOCC1)Cc1cccs1,-,-,-,-,-,13µM
O=C(Nc1nnc(-c2ccco2)o1)C1CC1,-,-,.,-,-,-
CCn1cc(C(=O)OC)c(=O)c2ccc(C)nc21,-,-,.,-,-,-
Cc1[nH]c(=O)[nH]c(=O)c1CSc1nnc(CCCCCNC(=O)OC(C)(C)C)o1,-,-,25µM,-,-,-
Cc1ccc(Cl)cc1NC(=O)CN1C=NS(=O)(=O)c2ccccc21,.,-,.,-,-,.
COCCOC(=O)c1c(NC(=O)CNc2ccc(C)c(F)c2)sc(C(N)=O)c1C,-,-,.,-,-,?
COc1ccccc1NC(=O)N1c2ccccc2Sc2ccccc21,.,-,.,?,?,.
CCCOC(=O)C1=C(C)NC2=C(C(=O)CCC2)C1c1ccc(N(C)C)cc1 (stereo unspecified),-,-,-,-,-,?
NC(=O)CC(O)c1cccc(Cl)c1 (stereo unspecified),-,-,-,-,-,-
CCOCC(=O)Nc1nc2ccccc2s1,-,-,-,-,-,22µM
CCn1cc(C(=O)NCCOC)c(=O)c2ccc(C)nc21,-,-,-,-,-,11µM
O=C(/C=C/c1ccccc1)N1CCN(c2c(Cl)cccc2[N+](=O)[O-])CC1,-,-,14µM,?,-,?
COc1ccccc1CNC(=O)C(=O)NCC1CCCO1 (stereo unspecified),-,-,-,-,-,-
O=C1CN(C(=O)c2ccc(Br)o2)C(c2ccccc2)c2cc(Br)ccc2N1 (stereo unspecified),?,-,-,-,-,22.4µM
CCOc1ccc(NC(=O)Cn2c(=O)n(CCc3ccccc3)c(=O)c3c4c(sc32)CCCC4)cc1,.,?,.,-,-,.
Cc1nn(C)cc1C(C)NCc1c(C(=O)N2CCCCCCC2)nc2ccc(Cl)cn12 (stereo unspecified),-,-,.,-,-,3.16µM
CC1(C)Cc2c(C#N)c(OCC(=O)c3ccccc3)nc(-c3ccoc3)c2CO1,-,-,?,-,-,0.28µM
COc1cccc(C(=O)CN2CCN(S(=O)(=O)c3cccc([N+](=O)[O-])c3)CC2)c1,-,-,-,-,-,18µM
SMILES,NPSR antagonist,Tau FP inhib,HPGD block,Tau fibril ThT,Tau fluor cs,ALDH1A1 block
Cc1sc(-n2c(C)ccc2C)c(C#N)c1C,-,-,18µM,-,-,22µM
COC(=O)[C@@H]1C[C@H]2CC[C@H](O)C[C@H]2N1Cc1ccc(N2CCOCC2)cc1,.,-,-,-,-,-
O=C(O)/C=C/C(=O)Nc1ccc(Oc2ccccc2)cc1,-,-,.,-,-,.
Cc1ccc(NC(=O)c2ccc(OC(=O)c3ccco3)cc2)cc1,-,-,-,-,-,-
O=C(/C=C/c1ccco1)NC(=S)Nc1ccc(Cl)cn1,-,-,-,22µM,?,10µM
CCOC(=O)c1c(NC(=O)CSc2nnc(Cc3ccccc3)o2)sc(C)c1C,-,-,-,?,-,16µM
c1csc(C2Nc3cccc4cccc(c34)N2)c1,-,?,?,11µM,16µM[quencher],?
Cc1ccc(Nc2nc(N)nc(CN3CCN(c4ccccc4F)CC3)n2)cc1,-,-,-,?,-,32µM
CCN(CC(=O)Nc1ccccc1SC)Cc1nc2ccccc2c(=O)[nH]1,-,-,.,.,-,.
Cc1cc(NC(=S)NC(=O)c2ccccc2)ccc1-c1cc2ccccc2oc1=O,-,-,-,-,-,8.9µM
C[C@@H]1OC(OC2CC[C@@]3(C)C(CC[C@@]4(C)C3CC=C3C5CC(C)(C)CC[C@]5(C(=O)OC5OCC(O)[C@@H](O)[C@@H]5OC5O[C@@H](C)[C@H](O[C@H]6OC(CO)C(O)C(O)C6O)C(O)C5O)C(O)C[C@@]34C)C2(C)C)C(O)C(O)[C@H]1OC1OCC(O)C(O)[C@H]1O (stereo partly specified),.,?,-,-,-,-
Cc1ccnc(NC(c2ccsc2)c2ccc3ccc(C)nc3c2O)c1 (stereo unspecified),-,-,.,?,-,25µM
Cc1ccc(Nc2nnc(-c3ccc(C)c(S(N)(=O)=O)c3)c3ccccc23)cc1,.,-,.,-,-,.
CCCCc1ccc(-n2nc3cc(C)c(NC(=O)Cc4ccccc4)cc3n2)cc1,.,?,.,32µM,40µM[quencher],.
O=C1/C(=C\c2ccc3c(c2)OCO3)CCC/C1=C/c1ccc2c(c1)OCO2,-,-,-,4.5µM,-,?
CN1C(c2ccc(F)cc2)=CS/C1=C(/C#N)c1nnc(N2CCOCC2)n1-c1ccccc1,-,-,-,-,-,0.79µM
CSc1cccc(Nc2cc(C(=O)NCCc3ccc(Cl)cc3)c3ccccc3n2)c1,.,?,.,-,3.5µM[quencher],.
Fc1ccc(Cn2c(-c3cccc(Br)c3)nc3ccccc32)cc1,.,?,.,-,-,.
COC(=O)c1ccccc1NC(=O)Cn1c(=O)n(Cc2ccccc2)c(=O)c2c(C)c(C)sc21,-,-,-,-,-,-
Oc1c(Br)cc(Br)cc1/C=N/NC(=S)N[C@H]1CC2C=CC1C2 (stereo partly specified),?,?,.,?,?,13µM
COc1cccc(CC(=O)Nc2ccc3nc(Nc4cccc(C(F)(F)F)c4)cc(C)c3c2)c1,.,?,.,?,7.08µM[quencher],.
CCc1ccc2oc(C(=O)N(Cc3cccc(Cl)c3)Cc3ccco3)c(C)c2c1,.,-,.,-,-,.
Cc1ccc(N(CC(N)=O)C2SC(=O)N(Cc3cccc(C(=O)O)c3)C2=O)cc1 (stereo unspecified),-,-,-,-,-,20µM
O=C(Cn1ncc2c([nH]c3ccccc32)c1=O)Nc1cc(F)ccc1F,.,?,.,?,-,.
CCOC(=O)c1cnc(-c2ccccc2)nc1Oc1ccccc1,-,-,-,-,-,-
COc1ccccc1CC(=O)Nc1ccc2nc(N3CCC(C)CC3)cc(C)c2c1,.,-,.,-,?,.
COc1ccc2cnn(Cc3ccccc3)c(=O)c2c1OC,-,-,.,-,-,3.5µM
Cc1ccc(-c2ccc(CCC(=O)O)n2-c2ccc(C(C)C)cc2)cc1,.,-,.,?,-,.
O=c1[nH]c(-c2cccnc2)nc2ccccc12,-,-,18µM,-,-,-
